High-throughput results deposited in PubChem BioAssay by National Center for Advancing Translational Sciences (NCATS).
Shiga toxin inh: A qHTS for Small Molecule Inhibitors of Shiga Toxin; Vero cells, Shiga toxin protein synthesis inhibition reporter; inhibition, % at 38.7 µM; actives 9.2% (n = 290,000); in the data active = inhibition mostly above about 28%, no sharp cut-off; inactive = mostly below about 43%; note: 0% is about no effect
CHX counter: Cycloheximide Counterscreen for Small Molecule Inhibitors of Shiga Toxin; cell reporter, cycloheximide protein synthesis inhibition counterscreen; max response, %; actives 12% (n = 300,000); in the data active = max response mostly above about 13%, no sharp cut-off; inactive = mostly below about 14%; note: read at 38.3 µM for the half of the compounds with a filed dose; 0% is about no effect
Pf growth 96h: Primary qHTS for delayed death inhibitors of the malarial parasite plastid, 96 hour incubation; P. falciparum luciferase reporter growth, 96 h; Potency, µM (top dose mostly 28.7 µM), for the others: at the highest dose activity change, negative = inhibition, most hits filed as inhibitors; actives 6.9% (n = 320,000); note: potency is the fitted concentration of half-maximal effect; % is set by controls: 0 for no effect and ±100 for the full control effect
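Compounds incubated with erythrocytes infected by luciferase-expressing P. falciparum (2% hematocrit, 0.05% parasitemia final) for 96 hours, 37 C in 5% CO2. Growth inhibition scored as decreased luciferase luminescence.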
Pf growth 48h: Primary qHTS for delayed death inhibitors of the malarial parasite plastid, 48 hour incubation; P. falciparum luciferase growth in erythrocytes, 48 h; Potency, µM (doses to about 28.7 µM), inactives show top-dose activity change, negative = inhibition, usual class: inhibitors; actives 5.9% (n = 310,000); note: potency is the fitted concentration of half-maximal effect; % is set by controls: 0 for no effect and ±100 for the full control effect
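Luciferase-expressing P. falciparum in infected erythrocytes (2% hematocrit, 0.1% parasitemia final) in RPMI 1640/0.5% Albumax were exposed to compound for 48 hours at 37 C, 5% CO2; growth read as luminescence.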
Numbers without * were called inactive; ? = inconclusive; / = no result shown. Only some compounds are listed: those with a hit (about 21% of all), similar ones and a draw of the others. Unless noted, calls come from the whole dose curve; as a rule, active = well fitted inhibition curve with a large enough effect; inconclusive = small, poorly fitted or top-dose-only effect, or another doubt; inactive = no such curve, though single readings can be large or run the other way.

SMILES | Shiga toxin inh | CHX counter | Pf growth 96h | Pf growth 48h
CCCc1cc(NCCCCO)n2c(nc3ccccc32)c1C#N | -4 | 13 | 3.3µM* | 9.3µM*
COc1ccccc1-n1cnc2cc(NCc3cccs3)ccc21 | 44* | 23* | / | -17%
CCCc1cc(Nc2c(C)n(C)n(-c3ccccc3)c2=O)n2c(nc3ccccc32)c1C#N | -6 | 3 | -2% | 1.7µM*
CCCn1c2ccccc2c2cnn(CC(=O)N3CCN(C4CCCCC4)CC3)c(=O)c21 | 14 | 0 | 17% | 24%
Cc1nn(CC(=O)N2CCCC2)c(=O)c2cc3cc(F)ccc3n12 | -4 | 1 | 58% | -2%
Cc1ccc(OS(=O)(=O)c2cn(C)c(=O)n(C)c2=O)cc1C | 25 | 8 | 0% | 15%
Cc1ccc(C)c(OCC(=O)NNC(=O)C2CC2)c1 | -25 | -3 | 20% | 11%
CN(C)[C@H]1C(=O)C(C(=O)NCN2CCCC2)=C(O)[C@]2(O)C(=O)C3=C(O)c4c(O)cccc4[C@](C)(O)[C@H]3C[C@H]12 | / | / | ? | -16%
Cc1nc(C(F)(F)F)c(C(=O)N/N=C(\N)c2cccnc2)s1 | 41 | -7 | 30% | -5%
CN1CCN(c2ccc(C=O)cc2)CC1 | -4 | 9 | / | -1%
CCOC(=O)C1CCCN(C(=O)c2cccc(S(=O)(=O)N(C)c3ccc(OC)cc3)c2)C1 (stereo not given) | / | / | 51% | ?
COc1cc(/C=N/NC(=S)N/N=C/c2cc(OC)c(OC)c(OC)c2)cc(OC)c1OC | 87* | 38* | 5% | 27%
CCOC(=O)c1ccc(-c2cccc(C(F)(F)F)c2)nc1C | 37 | 17* | 3% | 8%
CCC(COC)NC(=O)CCc1nnc(Cc2cccc(C(F)(F)F)c2)o1 (stereo not given) | 60* | 46* | -1% | 14%
COCCNC(=O)C(c1ccc(F)cc1)N(C(=O)CCC(=O)Nc1ccccn1)C1CCCCC1 (stereo not given) | -6 | -6 | -4% | -2%
Cc1ccc(CSCCC(=O)NCCC2=CCCCC2)cc1 | 21 | 23* | 14% | 39%
O=C(CNC(=O)c1ccc(Cl)cc1Cl)OCc1nnc(-c2ccccc2)o1 | / | / | 19% | -27%
Cc1ccc(NC(=O)CSc2ccc(-c3cccnc3)nn2)cc1 | 15 | 0 | ? | ?
Cc1ccc(OCC(=O)NNC(=O)C2CSC3(C)CCC(=O)N23)cc1C (stereo not given) | / | / | 47% | 0%
CN(C)C(CNS(=O)(=O)c1ccc2ccccc2c1)c1ccccc1 (stereo not given) | 0 | 5 | 1% | ?
OC(CNCc1ccc(Cl)cc1)COc1ccccc1 (stereo not given) | 1 | 7 | -19% | /
CC(=O)Nc1cccc(-c2nnc(-c3ccccc3)o2)c1 | 106* | 45* | / | 28%
CSCC[C@H](NC(=O)OC(C)(C)C)C(=O)NCC1CCC(C(=O)N[C@@H](Cc2ccccc2)C(=O)O)CC1 (stereo not given in full) | 16 | -6 | 1% | 9%
Cc1[nH]c(=O)[nH]c(=O)c1/C=N/NC(=O)[C@H](C)N | 11 | 7 | ? | ?
Nc1nonc1-n1nnc(C(=O)N/N=C/c2ccc(Br)cc2)c1-c1ccc2c(c1)OCO2 | -4 | -1 | 0.059µM* | 0.21µM*
SMILES | Shiga toxin inh | CHX counter | Pf growth 96h | Pf growth 48h
CCC(Cc1ccccc1)NC(=O)CN(C)S(=O)(=O)c1ccc2c(c1)c(=O)n(C)c(=O)n2C (stereo not given) | -6 | -6 | 7.4µM* | /
COCCN(C(=O)COC(=O)c1ccc(Cl)nc1)c1c(N)n(Cc2ccccc2)c(=O)[nH]c1=O | / | / | 15% | ?
O=C(C1CCCN1S(=O)(=O)c1ccc(Cl)cc1)N1CCCCC1 (stereo not given) | 4 | -3 | 31% | 1%
O=C(COc1cc2oc(=O)cc(-c3ccccc3)c2cc1Cl)NCc1ccccn1 | 34 | -3 | -6% | -5%
COc1ccc(N(CC(O)CN2CCOCC2)S(=O)(=O)c2ccccc2)cc1 (stereo not given) | 18 | -1 | ? | 6%
OCc1cc(CO)c(O)c(CCc2ccccc2)n1 | -9 | -2 | 4.7µM* | /
COc1ccc(SCC(Cc2ccccc2)N2CCN(CC(C)C)CCC2=O)cc1 (stereo not given) | 53* | 30* | / | /
c1ccc(-c2noc(-c3ccccc3-c3ccccc3)n2)cc1 | 6 | 15 | / | 5%
CCOC(=O)c1sc2nc(N3CCOCC3)c3c(c2c1N)CCN(Cc1ccccc1)C3 | -10 | -4 | 9.3µM* | ?
O=C(/C=C/c1ccc(Cl)cc1)N1CCN(c2ccccn2)CC1 | -2 | -4 | -11% | 0%
COC1=C(OC)C(=O)C(CCCCCCCCCCO)=C(C)C1=O | 6 | -7 | 6µM* | ?
CCc1sc(C(=O)Nc2cccnc2)cc1Br | 47* | 30* | -5% | ?
CN(C)/C=N/c1c(C#N)cnn1-c1ccc(F)c(Cl)c1 | 32 | 15 | / | /
C/C(=N\N1CCN(c2ccc(Cl)cc2)CC1)c1cccc([N+](=O)[O-])c1 | -6 | -2 | 4% | -5%
O=C(Nc1ncc(Cc2ccccc2)s1)c1cccs1 | 131* | 59* | ? | 37%
CC(C)c1ccc(NC(=O)[C@H]2CSCN2C(=O)[C@@H]2CCC(=O)N2)cc1 | 9 | 8 | 102% | 5%
Cc1ccc(Cc2cc(C)n[nH]c2=O)cc1 | -3 | -3 | 11% | -20%
N=c1c2ccccc2nnn1-c1ccc(C(F)(F)F)cc1 | 76* | 40* | ? | 0.29µM*
O=C(CCn1c(=O)[nH]c2ccsc2c1=O)N1CCc2ccccc2C1 | 20 | 4 | 10µM* | 11%
CCOC(=O)c1cnc2c(ccc3ccccc32)c1NCCO | 38* | 12 | ? | 14%
O=C1OCc2ccc(NC(=O)c3ccccc3C(=O)O)cc21 | 58* | 34* | 16% | 3%
CC(=O)c1ccc(Oc2ncnc3sccc23)cc1 | 80* | 48* | 149% | 284%
CCOC(=O)C1CCCN(C(=O)c2cc3ccc(OC)cc3[nH]2)C1 (stereo not given) | 36 | 23* | 110% | 101%
C/C(=N\NC(=O)c1ccc([N+](=O)[O-])cc1Cl)c1ccccc1 | 56* | 32* | 39% | 0%
Cn1c(=O)n(C)c2cc(/C=N/NC(N)=S)ccc21 | 16 | -4 | 33% | -10%
SMILES | Shiga toxin inh | CHX counter | Pf growth 96h | Pf growth 48h
CCn1c2ccccc2c2cc(NC(=O)c3ccc(C)c([N+](=O)[O-])c3)ccc21 | 8 | 11 | 44% | -27%
COc1cc(-c2nc(-c3ccccn3)no2)cc(OC)c1OC | 81* | 17* | 60% | 59%
O[C@@H]1[C@@H]2O[P@@](O)(=S)OC[C@H]2O[C@H]1n1cnc2cc(Cl)c(Cl)cc21 | -5 | -4 | / | /
C=CCN1C(=O)CS/C1=N\N=C\c1cccc([N+](=O)[O-])c1 | 32 | 10 | ? | 35%
Cn1cnnc1SCC(=O)Nc1ccc2c(c1)CCC2 | 35* | 15* | 1% | 54%
COc1cccc(NC(=S)N2CCn3cccc3C2c2cccnc2)c1 (stereo not given) | 33* | 6 | -14% | ?
Cc1cccc(NC(=O)NC(C)CCc2ccccc2)c1 (stereo not given) | 13 | 21* | ? | ?
Cc1ccc(NCC(=O)N=Nc2c(O)[nH]c3ccc([N+](=O)[O-])cc23)cc1 | 73 | 43* | ? | -57%
CCS(=O)(=O)c1ncc(Cl)c(C(=O)Nc2ccc(C)cc2)n1 | -12 | -4 | 0% | 15%
